# Assay results as given in PubChem BioAssay AID2284358 (EPA ToxCast).
# Inconclusive results are not listed. The source made the active and inactive calls. The calls were made as follows: active = hit-call score of the fitted dose curve at least 0.9, where 1 is the maximum; inconclusive = response in the unintended direction; inactive = score below 0.9.
# Target: zebrafish Retinoid X Receptor beta (RXRb), rxrba (gene 30530) (UniProt Q7SYN5)
# Test: ATG_zfRXRb_EcoTox2: Attagene TRANS-FACTORIAL EcoTox-2 HepG2 Assay for zebrafish Retinoid X Receptor beta (RXRb)
# Method: ATG_EcoTox2 is a cell-based, multiplexed assay created by modifying the existing Attagene TRANS-FACTORIAL system to include a panel of nuclear receptors from some or all the following species: human (Homo sapiens), african clawed frog (Xenopus laevis), rainbow trout (Oncorhynchus mykiss), japanese medaka (Oryzias latipes), and zebrafish (Danio rerio). The ECOTOX2-FACTORIAL format uses HepG2, a human liver cell line, with measurements taken at 24 hours after chemical dosing in a 24-well plate. ATG_zfRXRb_EcoTox2 is one of 29 assay components calculated in the ATG_EcoTox2 assay. It is designed to make measurements of mRNA induction, a form of inducible reporter, as detected with fluorescence intensity signals by Reverse transcription polymerase chain reaction (RT-PCR) and Capillary electrophoresis technology.The assay endpoint ATG_zfRXRb_EcoTox2 was analyzed in the positive analysis fitting direction relative to DMSO as the negative control and baseline of activity. Using a type of inducible reporter, measures of mRNA for gain-of-signal activity can be used to understand the reporter gene at the transcription factor-level as they relate to the gene RXRb. Furthermore, this assay endpoint can be referred to as a primary readout, because this assay has produced multiple assay endpoints where this one serves a reporter gene function. To generalize the intended target to other relatable targets, this assay endpoint is annotated to the nuclear receptor intended target family, where the subfamily is non-steroidal.
# Human liver HepG2 cells are transiently transfected with multiple reporter transcription units (MRTUs) in 6-well plates using FuGene 6 reagent (Roche; 3 ml FuGene/1 mg DNA). The MRTU constructs are regulated by a cis-regulating element (promoter). Each RTU expresses a GAL4-UAS that regulates the transcription of a nearby target reporter gene sequence. A major difference between the CIS and TRANS system is that in CIS activities of endogenous TFs are measured, whereas the TRANS assay evaluates changes in activities of exogenous, chimeric NR-Gal4 proteins. […] At the end of 24 hour incubation, total RNA was isolated using TriZol reagent (Invitrogen). The isolated RNA is then reverse-transcribed using oligo(dT) primer and Mo-MLV reverse transcriptase (Invitrogen) with DNAse I (Ambion) treatment for 30 min. The one-tenth of the produced cDNA was amplified by PCR using Taq DNA polymerase (Invitrogen) and two reporter sequence-specific primers. The PCR products were fluorescently labeled by primer extension with 6-arboxyfluorescein (6-FAM) 5'-labeled reporter sequence-specific primer (2 min at 95 C, 20 s at 68 C and 10 min at 72 C) and these products were digested with 5U of HpaI (New England Biolabs) for 2h at 37 C. The fragments were purified using Qiaquick PCR columns (Qiagen), analyzed on an ABI 3130xL genetic analyzer (Applied Biosystems) with peak positions identified by using a set of X-rhodamine (ROX)-labeled MapMarker1000 molecular weight standards (BioVentures). The raw capillary electrophoresis data was processed using Attagraph software (Attagene).
# Sequence of zebrafish Retinoid X Receptor beta (RXRb), rxrba (gene 30530) (Q7SYN5 whole entry, looked up): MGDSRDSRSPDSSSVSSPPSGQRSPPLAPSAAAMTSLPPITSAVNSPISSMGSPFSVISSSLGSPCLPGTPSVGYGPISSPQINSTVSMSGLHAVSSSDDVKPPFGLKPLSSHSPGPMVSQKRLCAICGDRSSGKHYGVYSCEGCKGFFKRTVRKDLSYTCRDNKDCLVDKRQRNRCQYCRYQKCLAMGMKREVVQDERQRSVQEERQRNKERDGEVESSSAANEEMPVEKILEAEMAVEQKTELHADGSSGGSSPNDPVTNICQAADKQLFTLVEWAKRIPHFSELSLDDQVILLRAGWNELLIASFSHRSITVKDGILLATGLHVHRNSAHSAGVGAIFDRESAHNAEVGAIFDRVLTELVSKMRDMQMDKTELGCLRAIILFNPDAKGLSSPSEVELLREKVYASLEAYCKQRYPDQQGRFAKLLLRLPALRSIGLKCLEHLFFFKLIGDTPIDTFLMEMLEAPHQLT
SMILES,outcome,AC50
Cc1ccc(C)c(OCCCC(C)(C)C(=O)O)c1,inactive,–
CC(C)(Oc1ccc(Cl)cc1)C(=O)O,inactive,–
C=C(c1ccc(C(=O)O)cc1)c1cc2c(cc1C)C(C)(C)CCC2(C)C,–,597 nM (active)
Cc1cccc(Nc2cc(Cl)nc(SCC(=O)O)n2)c1C,inactive,–
CC(c1cc2ccccc2s1)N(O)C(N)=O (stereo not given),inactive,–
Cc1c(C)c2c(c(C)c1O)CCC(C)(COc1ccc(CC3SC(=O)NC3=O)cc1)O2 (stereo not given),inactive,–
CC(C)(Oc1ccc(C2CC2(Cl)Cl)cc1)C(=O)O (stereo not given),inactive,–
C[C@]12C=CC(=O)C=C1CC[C@@H]1[C@@H]2C(=O)C[C@@]2(C)[C@H]1CC[C@]2(O)C(=O)CO,inactive,–
CC(C)(Oc1ccc(CCNC(=O)c2ccc(Cl)cc2)cc1)C(=O)O,inactive,–
C[C@@H]1C[C@H]2[C@@H]3CCC4=CC(=O)C=C[C@]4(C)[C@@]3(F)[C@@H](O)C[C@]2(C)[C@@]1(O)C(=O)COP(=O)(O)O,inactive,–
